# Measured values from PubChem BioAssay.
# Values joined by “and” are separate entries in the source; they are usually repeats but may differ in a detail not shown here. Equal values may be shown once. Results filed as inconclusive are left out. For some of these results: Potency and affinity values are given separately. A structure can be active in one record and inactive in another. Active and inactive are the calls of the source. Unless noted, no rule for the calls is given here.
# Columns and labels:
# [1] = test system: Aerobactin synthetase IucA (Klebsiella pneumoniae hvKP1); experiment: IucA enzyme inhibition, primary screen, biochemical, Spectrum library (AID 1346200); details: malachite green pyrophosphate, A620, at 8 µM, stronger effect = lower value;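 also: 100% = wells without compound and 0% = wells lacking enzyme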
# [2] = test system: Aerobactin synthetase IucA (Klebsiella pneumoniae, hypervirulent); experiment: biochemical IucA inhibition screen of LOPAC library by absorbance (AID 1346212); details: IucA enzyme assay, absorbance (OD) readout; stronger effect = lower value;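 tested at 8 µM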;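 also: 100% = no compound wells and 0% = no enzyme wells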
# [3] = blockers of polyQ-driven CASP3 activation – cell-based (AID 1583); details: polyglutamine-induced caspase-3 activation, cell assay; stronger effect = higher value;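 tested at 10 µM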
# [4] = target: Huntingtin (Homo sapiens) (UniProt P42858); experiment: mutant huntingtin aggregation blockers – QA1, dose response (AID 1584); details: in vitro mutant huntingtin aggregation assay; confirmation test; at 10 µM; stronger effect = lower value
# Huntingtin (Homo sapiens), sequence (P42858 whole entry, looked up): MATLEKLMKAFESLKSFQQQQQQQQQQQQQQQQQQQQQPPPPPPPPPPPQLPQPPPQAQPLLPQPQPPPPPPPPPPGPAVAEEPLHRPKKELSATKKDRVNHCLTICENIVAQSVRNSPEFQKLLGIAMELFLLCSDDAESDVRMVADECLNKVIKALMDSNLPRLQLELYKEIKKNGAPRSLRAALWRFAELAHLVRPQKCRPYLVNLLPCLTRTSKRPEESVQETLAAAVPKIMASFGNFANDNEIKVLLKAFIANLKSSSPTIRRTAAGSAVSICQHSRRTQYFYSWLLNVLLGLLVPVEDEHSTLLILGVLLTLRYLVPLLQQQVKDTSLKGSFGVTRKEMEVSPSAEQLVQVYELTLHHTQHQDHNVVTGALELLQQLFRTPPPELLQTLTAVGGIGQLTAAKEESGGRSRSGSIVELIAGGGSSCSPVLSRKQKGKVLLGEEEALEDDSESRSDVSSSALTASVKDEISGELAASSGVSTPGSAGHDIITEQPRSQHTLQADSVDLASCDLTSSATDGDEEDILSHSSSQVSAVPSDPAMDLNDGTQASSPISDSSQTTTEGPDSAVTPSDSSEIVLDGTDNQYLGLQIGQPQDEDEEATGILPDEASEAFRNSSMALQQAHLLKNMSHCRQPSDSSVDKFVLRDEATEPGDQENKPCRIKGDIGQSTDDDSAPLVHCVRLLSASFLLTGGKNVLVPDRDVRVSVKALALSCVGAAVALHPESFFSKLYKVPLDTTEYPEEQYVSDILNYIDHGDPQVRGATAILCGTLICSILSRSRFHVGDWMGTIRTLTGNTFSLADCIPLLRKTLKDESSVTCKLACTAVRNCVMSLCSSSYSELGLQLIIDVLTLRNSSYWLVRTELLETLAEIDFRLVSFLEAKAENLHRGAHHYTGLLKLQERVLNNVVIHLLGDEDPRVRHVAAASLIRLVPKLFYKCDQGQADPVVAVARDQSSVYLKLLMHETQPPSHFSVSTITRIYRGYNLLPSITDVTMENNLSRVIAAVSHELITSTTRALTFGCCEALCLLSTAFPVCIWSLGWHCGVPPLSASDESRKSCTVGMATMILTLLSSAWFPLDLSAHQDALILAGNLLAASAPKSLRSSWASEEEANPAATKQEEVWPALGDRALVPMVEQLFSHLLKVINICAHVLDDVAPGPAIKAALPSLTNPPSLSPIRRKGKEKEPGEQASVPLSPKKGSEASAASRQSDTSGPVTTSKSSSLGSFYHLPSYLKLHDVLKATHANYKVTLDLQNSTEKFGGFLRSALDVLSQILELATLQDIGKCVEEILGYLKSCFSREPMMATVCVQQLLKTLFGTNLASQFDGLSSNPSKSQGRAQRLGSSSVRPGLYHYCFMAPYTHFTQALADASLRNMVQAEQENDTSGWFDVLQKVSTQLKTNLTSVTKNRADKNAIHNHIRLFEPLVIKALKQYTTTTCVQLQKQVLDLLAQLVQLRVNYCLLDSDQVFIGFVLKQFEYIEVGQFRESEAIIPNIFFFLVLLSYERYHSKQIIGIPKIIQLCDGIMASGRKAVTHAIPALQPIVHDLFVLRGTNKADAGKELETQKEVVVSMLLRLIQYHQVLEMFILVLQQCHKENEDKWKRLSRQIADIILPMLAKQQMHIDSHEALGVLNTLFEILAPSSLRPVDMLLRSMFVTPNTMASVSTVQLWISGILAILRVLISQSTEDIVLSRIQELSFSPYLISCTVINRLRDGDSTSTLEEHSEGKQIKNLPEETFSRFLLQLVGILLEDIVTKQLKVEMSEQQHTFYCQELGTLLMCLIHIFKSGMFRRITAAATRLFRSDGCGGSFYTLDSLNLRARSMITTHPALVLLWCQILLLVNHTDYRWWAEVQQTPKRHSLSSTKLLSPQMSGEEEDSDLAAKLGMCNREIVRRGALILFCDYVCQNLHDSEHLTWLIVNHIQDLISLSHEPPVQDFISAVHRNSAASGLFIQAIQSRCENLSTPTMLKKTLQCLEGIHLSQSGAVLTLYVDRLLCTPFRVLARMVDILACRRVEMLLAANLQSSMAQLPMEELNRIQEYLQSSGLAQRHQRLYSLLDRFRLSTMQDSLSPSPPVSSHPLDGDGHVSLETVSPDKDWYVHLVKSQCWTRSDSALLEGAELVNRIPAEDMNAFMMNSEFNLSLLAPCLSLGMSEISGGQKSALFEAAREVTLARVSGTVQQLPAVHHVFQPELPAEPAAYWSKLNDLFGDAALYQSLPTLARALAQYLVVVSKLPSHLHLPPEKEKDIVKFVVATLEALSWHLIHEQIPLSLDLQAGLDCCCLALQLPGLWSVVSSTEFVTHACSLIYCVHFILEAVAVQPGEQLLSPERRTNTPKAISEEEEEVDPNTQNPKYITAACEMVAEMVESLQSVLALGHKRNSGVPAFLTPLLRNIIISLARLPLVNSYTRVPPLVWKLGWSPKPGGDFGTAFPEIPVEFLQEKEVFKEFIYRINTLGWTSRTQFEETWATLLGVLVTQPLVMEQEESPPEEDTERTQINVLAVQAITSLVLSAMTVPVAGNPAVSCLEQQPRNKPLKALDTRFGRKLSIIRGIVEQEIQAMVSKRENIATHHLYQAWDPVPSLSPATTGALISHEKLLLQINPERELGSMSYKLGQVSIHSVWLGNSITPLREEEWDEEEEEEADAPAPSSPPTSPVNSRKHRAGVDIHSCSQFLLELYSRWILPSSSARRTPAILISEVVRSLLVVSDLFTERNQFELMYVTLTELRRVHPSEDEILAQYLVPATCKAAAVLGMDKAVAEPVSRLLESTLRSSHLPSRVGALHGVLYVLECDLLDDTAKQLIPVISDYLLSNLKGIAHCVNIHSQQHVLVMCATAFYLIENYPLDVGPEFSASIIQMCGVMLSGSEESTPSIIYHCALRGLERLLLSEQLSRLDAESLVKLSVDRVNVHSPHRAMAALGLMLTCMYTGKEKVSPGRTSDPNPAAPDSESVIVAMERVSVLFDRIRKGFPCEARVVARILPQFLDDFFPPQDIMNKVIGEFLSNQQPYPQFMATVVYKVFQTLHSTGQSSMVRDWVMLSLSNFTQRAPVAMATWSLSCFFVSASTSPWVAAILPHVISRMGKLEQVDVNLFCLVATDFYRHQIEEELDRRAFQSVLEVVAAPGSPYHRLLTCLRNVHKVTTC
# [5] = yeast 75Q aggregation reduction – 75Q-TubU reporter (AID 1593); details: Yeast 75Q polyglutamine aggregation reporter
# [6] = restoration of touch response, mutant HTT neurons – whole organism, C. elegans mechanosensory neurons, N-terminal huntingtin (AID 1599); details: C. elegans polyQ-huntingtin mechanosensory neurons, stronger effect = higher value
# [7] = blockers of cytochrome c efflux from mitochondria – biochemical, purified mitochondria (AID 1603); details: stronger effect = lower value;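 also: mouse liver mitochondria challenged with calcium chloride; signal normalized to the plate average as 100%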
# [8] = polyglutamine aggregate formation blockers (AID 1604); details: polyglutamine-induced protein aggregation inhibition assay; stronger effect = higher value; tested at 2.5 µM
# [9] = glutamate transport activators, MN-1 cells, MN-1 cell line (AID 1612); details: MN-1 motor neuron cells, stronger effect = higher value;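 also: tested at 1 µM final; 0% = mean of DMSO vehicle wells on each plate; positive means more glutamate uptake than control and negative means less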
# [10] = 75Q-TubH aggregate inhibition, S. cerevisiae, yeast (AID 1616); details: S. cerevisiae 75Q-TubH polyglutamine aggregation suppression; stronger effect = higher value
# [11] = P. berghei load reduction in hepatocytes – cell-based, HepG2, luciferase luminescence, HepG2 viability, primary screen (AID 624349; in the data active = parasite load remaining mostly below about 12%, no sharp cut-off; inactive = mostly above about 10%;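 also: 100% = mean of DMSO negative control wells on the same plate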); details: P. berghei liver stage in HepG2, luciferase luminescence, concentration not given here; parasite load remaining: stronger effect = lower value; viability: measured here: HepG2 viability without parasites
# [12] = viability loss with induced miR-34 in A549 – imaging, A549 dox-inducible miR-34, nuclei and caspase counts, primary screen (AID 1347080;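 active = compounds whose cell count with miR-34 switched on is under 0.7 times the count with it off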); details: A549 miR-34 inducible, Hoechst nuclei count, 48 h
# [13] = target: Mitogen-activated protein kinase 7 (Homo sapiens) (UniProt Q13164); experiment: Gal4-ERK5 driven luciferase induction – cell-based, HTS, primary screen (AID 1508626;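 active = luciferase signal above three times the same-plate solvent-only control wells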;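 also: luciferase driven by Gal4-ERK5 fusion binding five Gal4 sites before minimal TATA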); details: HeLa Gal4-ERK5 transactivation, 18 h, at 5 µM, stronger effect = higher value
# Mitogen-activated protein kinase 7 (Homo sapiens), sequence (Q13164 whole entry, looked up, the tested form may be a part): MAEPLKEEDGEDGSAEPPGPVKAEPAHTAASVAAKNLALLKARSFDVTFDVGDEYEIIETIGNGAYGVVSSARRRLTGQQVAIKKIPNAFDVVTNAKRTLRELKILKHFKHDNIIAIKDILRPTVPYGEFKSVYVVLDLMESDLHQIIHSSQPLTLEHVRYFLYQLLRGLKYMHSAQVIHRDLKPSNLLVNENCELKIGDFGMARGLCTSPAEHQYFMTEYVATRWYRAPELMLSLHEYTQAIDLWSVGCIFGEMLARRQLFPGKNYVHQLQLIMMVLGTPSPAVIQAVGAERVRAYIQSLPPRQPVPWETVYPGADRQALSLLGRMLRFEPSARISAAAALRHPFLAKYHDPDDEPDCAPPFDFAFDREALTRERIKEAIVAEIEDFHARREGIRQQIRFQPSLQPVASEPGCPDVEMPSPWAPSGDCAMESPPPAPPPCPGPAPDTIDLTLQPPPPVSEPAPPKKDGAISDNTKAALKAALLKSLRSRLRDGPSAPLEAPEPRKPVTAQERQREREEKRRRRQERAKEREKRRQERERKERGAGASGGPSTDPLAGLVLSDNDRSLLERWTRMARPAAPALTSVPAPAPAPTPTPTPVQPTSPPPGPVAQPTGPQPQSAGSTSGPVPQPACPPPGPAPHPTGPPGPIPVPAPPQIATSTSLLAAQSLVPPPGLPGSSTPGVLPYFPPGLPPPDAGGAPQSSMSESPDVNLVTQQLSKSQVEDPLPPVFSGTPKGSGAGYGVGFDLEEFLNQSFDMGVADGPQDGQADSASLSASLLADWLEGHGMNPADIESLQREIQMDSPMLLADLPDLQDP
# [14] = blockers of cellular phospholipid synthesis – cell-based, LOPAC library, screen 4, primary screen (AID 1347384); details: animal cells, phospholipid biosynthesis inhibition screen; at 10 µM
# [15] = compounds altering circadian rhythm period length – cell-based, LOPAC library, luminescence reporter (AID 2774); details: circadian reporter cells, at 7 µM, actives lie on both sides;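 also: values are relative to mean of DMSO wells on each plate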
# [16] = test system: Hepatitis C virus NS3 helicase; experiment: blockers of NS3h binding to ssDNA – biochemical, fluorescence polarization, LOPAC1280 library, primary screen (AID 687035; in the data active = inhibition above about 37%); details: Purified HCV NS3 helicase, Cy5-dT15 ssDNA binding fluorescence polarization; stronger effect = higher value; concentration not given here
# [17] = compounds altering Cy5-DNA-NS3h complex signal – biochemical, LOPAC1280, artefact control for HCV NS3 helicase inhibitor project (AID 687037); details: Cy5-DNA-NS3h complex fluorescence interference counterscreen
# [18] = MELAS cybrid and Rieske KO viability enhancers – cell-based, MELAS cybrids, Rieske KO mouse fibroblasts, CellTiter-Glo, primary screen (AID 1508586;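 active = mean z-score across replicates of 1.96 or higher in either the MELAS or the Rieske mutant cell line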;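 also: z relative to plate mean and SD of compound and empty wells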); details: low glucose
# [19] = galactose survival enhancers in mitochondrial complex I cybrids – cell-based, galactose medium, ATP luminescence, primary screen (AID 1645843;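 active = z-score of at least 1.8 in each of two replicates, scored against plate mean and spread of sample wells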;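 also: positive z means more ATP and so rescue of galactose-driven cybrid death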); details: complex I mutant cybrid cells, 72 h, stronger effect = higher value
# [20] = measured here: relative caspase fold change +Dox/-Dox
# [21] = measured here: total cells with miR-34 induction, stronger effect = lower value
# [22] = measured here: total cells without miR-34 induction
structure (smiles),measurement,setting,value
N[C@@H]1CONC1=O,activity remaining,[1],102% (inactive)
same,remaining activity,[2],112% (inactive)
O=c1cc(-c2ccc(O)cc2)oc2cc(O)cc(O)c12,activity remaining,[1],113% (inactive)
same,remaining activity,[2],107% (inactive)
C[n+]1cc2c3c(ccc2c2ccc4cc5c(cc4c21)OCO5)OCO3,inhibition,[3],89.4%
same,aggregation ratio,[4],0.44
same,score,[5],0.8
same,rescue above control,[6],-18
same,cytochrome c release ratio,[7],1.22
same,inhibition of aggregation,[8],-2.89%
same,glutamate uptake change,[9],-11.9%
same,aggregation suppression score,[10],0.576
same,activity remaining,[1],97.5% (inactive)
same,remaining activity,[2],102% (inactive)
N[C@@H](C(=O)N[C@@H]1C(=O)N2C(C(=O)O)=C(Cl)CS[C@H]12)c1ccccc1,activity remaining,[1],103% (inactive)
same,remaining activity,[2],120% (inactive)
CCN(CC)CCNC(=O)c1ccc(NC(C)=O)cc1,activity remaining,[1],92.5% (inactive)
same,remaining activity,[2],109% (inactive)
CC(C)(C)NCC(O)c1ccc(O)c(CO)c1 (stereo not drawn),activity remaining,[1],110% (inactive)
same,remaining activity,[2],121% (inactive) and 104% (inactive)
CN(C)CCOC(c1ccccc1)c1ccccc1,activity remaining,[1],105% (inactive)
same,remaining activity,[2],100% (inactive)
NC(=NCc1ccccc1)NC(=O)c1nc(Cl)c(N)nc1N,activity remaining,[1],78.3% (inactive)
same,remaining activity,[2],94.8% (inactive)
CC[C@@]1(C2O[C@@H](C3O[C@@](O)(CC)[C@H](C)C[C@@H]3C)C[C@@H]2C)CC[C@H]([C@]2(C)CCC3(C[C@H](O)[C@@H](C)[C@@H]([C@H](C)[C@@H](OC)[C@H](C)C(=O)O)O3)O2)O1 (stereo partly drawn),parasite load remaining,[11],17.9% (inactive)
same,viability,[11],72.8%
same,activity remaining,[1],112% (inactive)
same,fold change,[12]; stronger effect = lower value,1.04 (inactive)
same,fold change,[12]; [20],1.48
same,cell count,[12]; [21],3480
same,cell count,[12]; [22],3340
same,luciferase signal,[13],32 AU (inactive)
Cc1cc(C(C)(C)C)c(O)c(C)c1CC1=NCCN1,activity remaining,[1],114% (inactive)
same,remaining activity,[2],117% (inactive)
C[N+]1(C)C2CC(OC(=O)[C@@H](CO)c3ccccc3)CC1C1OC12 (stereo partly drawn),activity remaining,[1],102% (inactive)
same,fold change,[12]; stronger effect = lower value,0.839 (inactive)
same,fold change,[12]; [20],1.06
same,cell count,[12]; [21],10100
same,cell count,[12]; [22],12100
O=C(/C=C/c1ccc(O)c(O)c1)OCCc1ccccc1,activity remaining,[1],78.8% (inactive)
same,remaining activity,[2],105% (inactive)
Clc1cccc(Cl)c1NC1=NCCN1,activity remaining,[1],119% (inactive)
same,remaining activity,[2],122% (inactive)
O=C(C1CCCCC1)N1CC(=O)N2CCc3ccccc3C2C1 (stereo not drawn),activity remaining,[1],123% (inactive)
same,remaining activity,[2],104% (inactive)
CN1CCN(CCCN2c3ccccc3Sc3ccc(Cl)cc32)CC1,activity remaining,[1],123% (inactive)
same,remaining activity,[2],86.1% (inactive)
same,outcome,[14],inactive
NCCCNCCSP(=O)(O)O,activity remaining,[1],113% (inactive)
same,remaining activity,[2],108% (inactive)
CCCCCCCCCCCCCC(=O)O[C@@H]1[C@@H](C)[C@@]2(O)[C@@H](C=C(CO)C[C@]3(O)C(=O)C(C)=C[C@@H]23)[C@@H]2C(C)(C)[C@]12OC(C)=O,activity remaining,[1],115% (inactive)
same,remaining activity,[2],75.1% (inactive)
same,fold change,[12]; stronger effect = lower value,0.96 (inactive)
same,fold change,[12]; [20],1.01
same,cell count,[12]; [21],240
same,cell count,[12]; [22],250
Nc1nc(N)c2nc(-c3ccccc3)c(N)nc2n1,activity remaining,[1],114% (inactive)
same,remaining activity,[2],93.9% (inactive)
CC(C)NCC(O)COc1cccc2[nH]ccc12 (stereo not drawn),activity remaining,[1],103% (inactive)
same,remaining activity,[2],116% (inactive)
CCn1cc(C(=O)O)c(=O)c2ccc(C)nc21,period change,[15],-0.11 h (inactive)
same,inhibition,[16],-5% (inactive)
same,fluorescence ratio (interference),[17],1 (inactive)
same,activity remaining,[1],117% (inactive)
same,remaining activity,[2],122% (inactive)
same,z-score,"[18]; MELAS cybrid survival, CellTiter-Glo 48 h, stronger effect = higher value",-0.303 (inactive) and 0.479 (inactive)
same,z-score,"[18]; Rieske KO mouse fibroblast survival, CellTiter-Glo 72 h",0.386 and -0.565
same,z-score,[19],0.725 (inactive) and 0.425 (inactive)
NC(=O)c1cnccn1,activity remaining,[1],102% (inactive)
same,remaining activity,[2],80.6% (inactive)
O=C(CCc1ccc(O)cc1)c1c(O)cc(O)cc1O,activity remaining,[1],105% (inactive)
same,remaining activity,[2],79.2% (inactive)
CCCCNc1cc(C(=O)O)cc(S(N)(=O)=O)c1Oc1ccccc1,activity remaining,[1],115% (inactive)
same,remaining activity,[2],109% (inactive)
NC(=O)NO,activity remaining,[1],121% (inactive)
same,remaining activity,[2],117% (inactive)
CN(C)C(=O)Oc1ccc[n+](C)c1,activity remaining,[1],93.4% (inactive)
same,remaining activity,[2],91.3% (inactive)
CC1OC1P(=O)(O)O (stereo not drawn),period change,[15],-0.1 h (inactive)
same,inhibition,[16],-2% (inactive)
same,fluorescence ratio (interference),[17],1 (inactive)
same,activity remaining,[1],94.8% (inactive)
same,remaining activity,[2],105% (inactive)
same,fold change,[12]; stronger effect = lower value,1.08 (inactive) and 0.849 (inactive)
same,fold change,[12]; [20],1.1 and 5.83
same,cell count,[12]; [21],10700 and 11000
same,cell count,[12]; [22],9890 and 12900
same,z-score,[19],0.665 (inactive)
